Screens deposited in PubChem BioAssay by National Center for Advancing Translational Sciences (NCATS).
Hits are enriched below; roughly 2.6% of the tested compounds scored in any of these assays.
Cruzain Triton: cruzain (T. cruzi) inhibition with detergent; P25779; purified cruzain, Z-FR-AMC fluorescence, 0.01% Triton; Potency, µM, without a hit: max response, negative = inhibition, most hits filed as inhibitors; actives 0.43% (n = 200,000); AID 1478;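 note: plate controls were neutral wells for no effect and buffer without enzyme for full effect; nearly all actives have a fitted effect of over 40% in size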
Target sequence (P25779 123-467 limits assumed): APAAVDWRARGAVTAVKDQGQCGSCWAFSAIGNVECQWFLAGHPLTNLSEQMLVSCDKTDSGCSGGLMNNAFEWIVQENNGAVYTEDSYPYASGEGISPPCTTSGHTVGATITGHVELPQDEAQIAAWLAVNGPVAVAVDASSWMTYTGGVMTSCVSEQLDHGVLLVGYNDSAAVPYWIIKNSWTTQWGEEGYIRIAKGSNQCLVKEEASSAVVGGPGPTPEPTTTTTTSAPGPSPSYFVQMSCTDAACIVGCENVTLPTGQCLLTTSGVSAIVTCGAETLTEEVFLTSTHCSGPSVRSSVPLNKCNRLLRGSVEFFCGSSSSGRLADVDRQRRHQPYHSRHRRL
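Cysteine protease activity tested under reducing, mildly acidic conditions (100 mM sodium acetate pH 5.5, 5 mM DTT) plus 0.01% Triton X-100. Cruzain 1.5 nM; substrate Z-FR-AMC 2 uM; 15 min compound preincubation at room temperature.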
Cruzain noTriton: cruzain (T. cruzi) inhibition without detergent; Potency, µM, for the others: max response, negative = inhibition, hits mostly inhibitors; purified cruzain, Z-FR-AMC fluorescence, no detergent; P25779; actives 2.3% (n = 200,000); AID 1476;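 note: plate controls were enzyme without inhibitor for no effect and buffer without enzyme for full effect; nearly all actives have a fitted effect of over 40% in size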
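Detergent-free condition (0.00005% Triton X-100) in acetate buffer pH 5.5 with DTT. 1.5 nM enzyme and compound were pre-mixed 15 min, then 2 uM Z-FR-AMC substrate added; reaction progress from fluorescence change between first and third reads (60 s).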
Active calls of the source: *; ? = inconclusive. Calls come from the whole dose curve; as a rule, active = well fitted curve in the direction sought with a large enough effect; inconclusive = small, poorly fitted or top-dose-only effect, or another doubt; inactive = no such curve, though single readings can be large; an effect the other way counts as inactive or inconclusive. Potency is the fitted concentration of half-maximal effect.

SMILES	Cruzain Triton	Cruzain noTriton
CCOc1ccc2nc(NC3=NC(c4ccc(OC)cc4)CC(=O)N3)nc(C)c2c1 (stereo not drawn)	8.9µM*	?
COc1cc2oc(=O)cc(-c3cccc(-c4ccc(C(F)(F)F)cc4)c3)c2c(OC)c1OC	0%	-24%
O=C(Nc1nc(-c2ccccc2)cs1)C1CCCN(S(=O)(=O)c2cccc([N+](=O)[O-])c2)C1 (stereo not drawn)	-4%	7.9µM*
Cc1nc(N/N=C/c2ccccc2)nc(N(C)c2ccccc2)c1[N+](=O)[O-]	-1%	16µM*
CCOc1ccc(NC(=O)/C=C/c2ccc(OC)cc2)c([N+](=O)[O-])c1	14µM*	4µM*
Cc1ccc(NC(=O)COC(=O)c2ccccc2Nc2ccccc2)cc1	-9%	?
CCOc1cc(/C=C(/C#N)C(=O)Nc2ccc(O)cc2)cc(Br)c1O	-2%	-13%
CCc1c(C)c(C#N)c2nc3ccccc3n2c1Nc1cccc(C(F)(F)F)c1	-2%	-4%
O=C(COC(=O)C1CC(=O)N(c2ccccc2)C1)c1ccccc1 (stereo not drawn)	2%	0%
CN(C)S(=O)(=O)c1cccc(NC(=O)c2cc(-c3cccs3)nc3ccccc23)c1	-4%	16µM*
COc1cc(NC(=O)CC2C(=O)N(c3ccccc3)C(=O)N2Cc2ccc(F)cc2)cc(OC)c1 (stereo not drawn)	-2%	-7%
CCOC(=O)C1=C(CSCC(=O)OC)NC(=O)NC1c1cc(C)ccc1C (stereo not drawn)	5%	-5%
N#Cc1nc(-c2ccco2)oc1N1CCN(C(c2ccccc2)c2ccccc2)CC1	-13%	?
CN(C)c1ccc(N=Cc2nc(-c3ccccc3)oc2OC(=O)c2cccc(Cl)c2)cc1	-23%	20µM*
O=C(O)Cc1sc(N/N=C\c2ccccc2)nc1-c1ccccc1	-9%	?
CN(C)S(=O)(=O)c1cc(NC(=O)CSc2nn(-c3ccc(Cl)cc3)c(=S)s2)ccc1Cl	-4%	25µM*
CC(=O)c1ccc(NC(=O)CSc2nc(-c3cccc(F)c3)nc3c2c(=O)n(C)c(=O)n3C)cc1	3%	-1%
CC(=O)N[C@H]1[C@@H](O[C@@H](C)C(=O)O)[C@H](O)[C@H](CO)O[C@@H]1O	0%	-2%
COC(=O)c1scc(-c2ccc(C)cc2)c1S(=O)(=O)Nc1cc(C)c(Cl)cc1OC	10%	4%
CCn1c2ccccc2c2cc(NC(=O)CSc3nnc(-c4ccccc4)o3)ccc21	3%	20µM*
COc1cccc(-n2c(SCc3cccc(C)c3)nc3c([nH]c4ccccc43)c2=O)c1	-1%	16µM*
C[C@@H]1C(c2ccccc2)=NN(c2ccccc2)[C@H]1C(=O)N1CCOC1=O	-2%	-2%
CCNc1ncc2nc(-c3ccc(OC)cc3)c(=O)n(Cc3cccs3)c2n1	5%	-2%
O=C1OCCN1C(=O)[C@H]1[C@H](c2ccc(Cl)cc2)C(c2ccc(F)cc2)=NN1c1ccccc1	3%	?
O=C(NC1CCS(=O)(=O)C1)c1c(NC(=O)C2COc3ccccc3O2)sc2c1CCCC2 (stereo not drawn)	-4%	-8%
SMILES	Cruzain Triton	Cruzain noTriton
CN1[C@@H]2CC[C@@H]1CC(OC(=O)[C@H](CO)c1ccccc1)C2 (stereo partly drawn)	1%	-2%
CCOC(=O)C1CCCN(C(=O)c2cc3c(=O)n(C)c4ccccc4c3s2)C1 (stereo not drawn)	-8%	16%
Cc1c(N=Cc2cccs2)c(=O)n(-c2ccccc2)n1C	4%	-9%
C#CCOCCOCCOCCNc1nc(N2CCN(C(=O)Cn3cc(CCCN=C(N)N)nn3)CC2)nc(N2CCN(C(=O)[C@H]([C@@H](C)CC)n3cc(CCCN=C(N)N)nn3)CC2)n1	25µM*	20µM*
CC1(C)Cc2c(C#N)c(SCC(=O)c3ccccc3)nc(N3CCOCC3)c2CO1	-8%	?
Cc1oc(C)c2c(=O)cc(-c3ccc4c(c3)OCO4)cc(OC(=O)c3ccccc3Br)c12	-9%	16µM*
Cc1cccc(OCC(=O)Nc2ccc(Cl)c(-c3nc4ccccc4[nH]3)c2)c1	-3%	?
CC(=O)Nc1c(C(=O)Nc2cccc(C)c2)nnn1-c1ccc(C)cc1	-9%	?
Cc1ccc(CN2CCSc3ccc(C(=O)Nc4cc(C)cc(C)c4)cc32)cc1	-19%	10µM*
CSc1ccc(-c2nc3cccc(C)n3c2Nc2ccc3c(c2)OCO3)cc1	-10%	?
Nc1ccc2c(c1)C(=O)c1ccccc1C2=O	1%	-19%
CN1C(=O)/C(=C/c2ccc3c(c2)OCO3)N=C1c1ccccc1	-11%	-7%
O=C(Nc1ccccc1N1CCN(C(=O)c2ccccc2)CC1)c1cc2ccccc2o1	-8%	0.16µM*
O=C(COC(=O)/C=C/c1nc2ccccc2s1)Nc1cccc(Cl)c1Cl	-2%	10µM*
COc1ccc2nc(NC(=O)C3CCCN(S(=O)(=O)c4cccs4)C3)sc2c1 (stereo not drawn)	-2%	25µM*
